Reference: the supplement of paper PMC10849652
The full data set covers some 8,800 targets. This sample favours those with a hit. About 0.5% of all pairs of compound and target were hits. A number with no mark means an inactive call.

Legend:
Assay in all cases: log2 fold change, soluble protein after heating vs DMSO (PISA); higher = thermal stabilisation; K562 lysate, 10 uM; active = over 0.2 and 3.5 SD of the protein, either way, in both replicates (recomputed)
nilotinib = compound: Cc1cn(-c2cc(NC(=O)c3ccc(C)c(Nc4nccc(-c5cccnc5)n4)c3)cc(C(F)(F)F)c2)cn1 [nilotinib]
Summary of the method: (§1)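 Pellets of K562 cells were dounce-homogenised in PBS pH 7.4 with 1 mM MgCl2, and the crude extract was held at 1 mg/mL protein for a 30 min treatment with 10 μM compound. Aliquots were heated for 3 min over 48°C-58°C and pooled before NP-40 was added to 0.5% at 4°C. The supernatant from 21,000xg for 90 min was quantified by TMTpro 16plex LC-MS/MS with channel sums equalised. Values are reported from duplicates as log-two fold change in thermal stability relative to solvent controls.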

[1] = compound: Cc1nc(Nc2n[nH]c3c2CN(C(=O)N[C@H](CN(C)C)c2ccccc2)C3(C)C)c2sccc2n1
Summary of the method: as §1

dasatinib = compound: Cc1nc(Nc2ncc(C(=O)Nc3c(C)cccc3Cl)s2)cc(N2CCN(CCO)CC2)n1 [dasatinib]
Summary of the method: as §1

[2] = compound: Cc1ncc(-c2ccnc(Nc3ccc(S(C)(=O)=O)cc3)n2)n1C(C)C
Summary of the method: as §1

[3] = compound: Cn1cc(-c2ccc3c(c2)CCN3C(=O)Cc2cccc(C(F)(F)F)c2)c2c(N)ncnc21
Summary of the method: as §1

quisinostat = compound: Cn1cc(CNCC2CCN(c3ncc(C(=O)NO)cn3)CC2)c2ccccc21 [quisinostat]
Summary of the method: as §1

tipifarnib = compound: Cn1cncc1[C@@](N)(c1ccc(Cl)cc1)c1ccc2c(c1)c(-c1cccc(Cl)c1)cc(=O)n2C [tipifarnib]
Summary of the method: as §1

[4] = compound: NC(=O)Nc1cc(-c2cccc(F)c2)sc1C(=O)N[C@H]1CCCNC1
Summary of the method: as §1

[5] = compound: NC(=O)c1cnc(N[C@@H]2CCCC[C@@H]2N)nc1Nc1cccc(-n2nccn2)c1
Summary of the method: as §1

[6] = compound: NC1(c2ccc(-c3nc4ccn5c(=O)[nH]nc5c4cc3-c3ccccc3)cc2)CCC1
Summary of the method: as §1

[7] = compound: NCC(=O)Nc1ccc(-n2nc(C(F)(F)F)cc2-c2ccc3c(ccc4ccccc43)c2)cc1
Summary of the method: as §1

vorinostat = compound: O=C(CCCCCCC(=O)Nc1ccccc1)NO [vorinostat]
Summary of the method: as §1

silmitasertib = compound: O=C(O)c1ccc2c(c1)nc(Nc1cccc(Cl)c1)c1ccncc12 [silmitasertib]
Summary of the method: as §1

[8] = compound: O=C1NC(=O)C(c2cnc3ccccn23)=C1c1cn2c3c(cc(F)cc13)CN(C(=O)N1CCCCC1)CC2
Summary of the method: as §1

entospletinib = compound: c1cn2cc(-c3ccc4cn[nH]c4c3)nc(Nc3ccc(N4CCOCC4)cc3)c2n1 [entospletinib]
Summary of the method: as §1

MYO1C (UniProt O00159)
Chain of UniProt O00159 (O00159 whole entry, looked up): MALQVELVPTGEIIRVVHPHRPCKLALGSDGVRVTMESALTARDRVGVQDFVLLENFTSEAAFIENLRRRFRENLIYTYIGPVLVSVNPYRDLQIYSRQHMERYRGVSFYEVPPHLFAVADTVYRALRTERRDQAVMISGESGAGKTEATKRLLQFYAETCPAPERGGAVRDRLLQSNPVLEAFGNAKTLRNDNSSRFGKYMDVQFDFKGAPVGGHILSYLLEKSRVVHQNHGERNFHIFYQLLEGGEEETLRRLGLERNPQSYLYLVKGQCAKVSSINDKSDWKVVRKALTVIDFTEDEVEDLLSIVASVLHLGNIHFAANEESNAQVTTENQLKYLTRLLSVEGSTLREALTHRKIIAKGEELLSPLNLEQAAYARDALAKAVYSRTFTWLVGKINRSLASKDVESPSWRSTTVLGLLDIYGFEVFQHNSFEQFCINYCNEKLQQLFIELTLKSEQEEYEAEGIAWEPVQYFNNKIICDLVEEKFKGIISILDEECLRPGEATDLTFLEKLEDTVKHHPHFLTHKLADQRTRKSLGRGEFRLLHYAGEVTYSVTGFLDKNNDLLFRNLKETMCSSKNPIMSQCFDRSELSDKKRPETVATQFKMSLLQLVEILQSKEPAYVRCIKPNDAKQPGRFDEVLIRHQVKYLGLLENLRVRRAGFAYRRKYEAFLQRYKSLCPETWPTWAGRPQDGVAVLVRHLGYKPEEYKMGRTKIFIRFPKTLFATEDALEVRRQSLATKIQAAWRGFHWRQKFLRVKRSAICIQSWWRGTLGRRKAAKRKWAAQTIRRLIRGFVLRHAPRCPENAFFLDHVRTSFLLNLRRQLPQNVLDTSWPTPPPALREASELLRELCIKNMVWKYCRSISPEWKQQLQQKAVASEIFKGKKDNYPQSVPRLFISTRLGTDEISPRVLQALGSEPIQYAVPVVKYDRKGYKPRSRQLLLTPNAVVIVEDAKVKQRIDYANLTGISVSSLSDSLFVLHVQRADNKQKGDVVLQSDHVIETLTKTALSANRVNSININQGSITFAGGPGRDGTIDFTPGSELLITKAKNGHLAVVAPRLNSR
log2 fold change (nilotinib): 0.019
log2 fold change [1]: -0.013
log2 fold change (dasatinib): 0.112
log2 fold change [2]: 0.005
log2 fold change [3]: -0.038
log2 fold change (quisinostat): -0.052
log2 fold change (tipifarnib): 0.019
log2 fold change [4]: -0.082
log2 fold change [5]: 0
log2 fold change [6]: -0.087
log2 fold change [7]: -0.017
log2 fold change (vorinostat): -0.171
log2 fold change (silmitasertib): 0.015
log2 fold change [8]: 0.11
log2 fold change (entospletinib): 0.033

MYH6 (UniProt P13533)
log2 fold change (quisinostat): -0.007
log2 fold change [4]: 0.082
log2 fold change [5]: 0.092
log2 fold change [6]: -0.114
log2 fold change (vorinostat): 0.209
log2 fold change (silmitasertib): -0.053
log2 fold change [8]: 0.188
log2 fold change (entospletinib): 0.102

NDUFAF5 (UniProt Q5TEU4)
log2 fold change (dasatinib): 0.02
log2 fold change [3]: -0.061
log2 fold change (quisinostat): -0.078
log2 fold change [4]: 0.114
log2 fold change [5]: -0.034
log2 fold change [6]: -0.042
log2 fold change [7]: -0.023
log2 fold change (vorinostat): 0.065
log2 fold change (silmitasertib): 0.002
log2 fold change [8]: -0.006
log2 fold change (entospletinib): -0.046

NFAT5 isoform 4 (UniProt O94916)
log2 fold change (quisinostat): 0.014
log2 fold change [4]: 0.012
log2 fold change [8]: -0.062

PARD3B (UniProt Q8TEW8)
log2 fold change (dasatinib): 0.051
log2 fold change [3]: -0.095
log2 fold change [6]: 0.174
log2 fold change (vorinostat): -0.585 (active)
log2 fold change (silmitasertib): -0.209

NEXN (UniProt Q0ZGT2)
log2 fold change (nilotinib): -0.022
log2 fold change [1]: -0.011
log2 fold change (dasatinib): 0.043
log2 fold change [2]: -0.051
log2 fold change [3]: 0.027
log2 fold change (tipifarnib): -0.043
log2 fold change [5]: -0.149
log2 fold change [6]: -0.002
log2 fold change [7]: 0.144
log2 fold change (vorinostat): -0.335
log2 fold change (silmitasertib): -0.038
log2 fold change (entospletinib): 0.042

P2RY1 (UniProt P47900)
log2 fold change (dasatinib): 0.012
log2 fold change [3]: -0.027
log2 fold change [5]: -0.182
log2 fold change [6]: 0.004
log2 fold change (vorinostat): 0.04
log2 fold change (silmitasertib): 0.13
log2 fold change (entospletinib): -0.064

MTHFD1 (UniProt V9GZ32)
log2 fold change (nilotinib): -0.43
log2 fold change [1]: -0.802
log2 fold change [2]: -0.041
log2 fold change (tipifarnib): 0.188
log2 fold change [5]: -0.185

ORC3 (UniProt Q9UBD5)
Chain of UniProt Q9UBD5 (Q9UBD5 whole entry, looked up): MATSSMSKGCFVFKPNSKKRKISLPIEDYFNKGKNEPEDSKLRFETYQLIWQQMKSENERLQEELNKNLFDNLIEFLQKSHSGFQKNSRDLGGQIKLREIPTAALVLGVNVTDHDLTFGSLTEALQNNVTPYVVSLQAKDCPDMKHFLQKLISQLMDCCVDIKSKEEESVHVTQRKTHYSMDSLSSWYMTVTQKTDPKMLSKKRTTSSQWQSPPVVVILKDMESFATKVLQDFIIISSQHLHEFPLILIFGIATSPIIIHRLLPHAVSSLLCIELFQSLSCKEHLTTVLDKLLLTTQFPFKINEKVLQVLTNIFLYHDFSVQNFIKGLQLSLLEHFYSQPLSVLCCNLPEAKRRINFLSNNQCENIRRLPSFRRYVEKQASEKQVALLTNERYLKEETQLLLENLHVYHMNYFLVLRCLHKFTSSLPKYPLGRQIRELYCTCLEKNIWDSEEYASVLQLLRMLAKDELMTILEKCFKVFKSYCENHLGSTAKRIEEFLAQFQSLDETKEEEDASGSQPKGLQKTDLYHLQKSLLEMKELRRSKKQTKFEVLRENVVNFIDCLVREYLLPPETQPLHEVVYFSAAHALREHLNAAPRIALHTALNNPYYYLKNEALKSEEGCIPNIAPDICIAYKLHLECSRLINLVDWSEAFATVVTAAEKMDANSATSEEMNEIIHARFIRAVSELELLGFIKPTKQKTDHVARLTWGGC
log2 fold change (nilotinib): 0.038
log2 fold change [1]: -0.062
log2 fold change [2]: 0.059
log2 fold change (tipifarnib): -0.084
log2 fold change [5]: -0.053

NSUN7 (UniProt Q8NE18)
log2 fold change (quisinostat): -0.573 (active)
log2 fold change [4]: 0.01
log2 fold change [5]: 0.009
log2 fold change [6]: -0.031
log2 fold change [7]: 0.241
log2 fold change (vorinostat): -0.003
log2 fold change (silmitasertib): 0.005
log2 fold change [8]: -0.108
log2 fold change (entospletinib): -0.042

MSH2 (UniProt P43246)
log2 fold change (nilotinib): -0.005
log2 fold change [1]: -0.008
log2 fold change (dasatinib): -0.038
log2 fold change [2]: -0.01
log2 fold change [3]: 0.01
log2 fold change (quisinostat): -0.08
log2 fold change (tipifarnib): 0.004
log2 fold change [4]: 0.046
log2 fold change [5]: 0.016
log2 fold change [6]: -0.017
log2 fold change [7]: 0.006
log2 fold change (vorinostat): -0.287 (active)
log2 fold change (silmitasertib): 0.027
log2 fold change [8]: -0.022
log2 fold change (entospletinib): 0.034

NSA2 (UniProt O95478)
log2 fold change (nilotinib): 0.102
log2 fold change [1]: -0.04
log2 fold change (dasatinib): -0.323
log2 fold change [2]: -0.08
log2 fold change [3]: -0.113
log2 fold change (tipifarnib): -0.004
log2 fold change [5]: 0.076
log2 fold change [6]: -0.15
log2 fold change [7]: 0.035
log2 fold change (vorinostat): -0.073
log2 fold change (silmitasertib): -0.042
log2 fold change (entospletinib): 0.208

MYO10 (UniProt Q9HD67)
Chain of UniProt Q9HD67 (Q9HD67 whole entry, looked up): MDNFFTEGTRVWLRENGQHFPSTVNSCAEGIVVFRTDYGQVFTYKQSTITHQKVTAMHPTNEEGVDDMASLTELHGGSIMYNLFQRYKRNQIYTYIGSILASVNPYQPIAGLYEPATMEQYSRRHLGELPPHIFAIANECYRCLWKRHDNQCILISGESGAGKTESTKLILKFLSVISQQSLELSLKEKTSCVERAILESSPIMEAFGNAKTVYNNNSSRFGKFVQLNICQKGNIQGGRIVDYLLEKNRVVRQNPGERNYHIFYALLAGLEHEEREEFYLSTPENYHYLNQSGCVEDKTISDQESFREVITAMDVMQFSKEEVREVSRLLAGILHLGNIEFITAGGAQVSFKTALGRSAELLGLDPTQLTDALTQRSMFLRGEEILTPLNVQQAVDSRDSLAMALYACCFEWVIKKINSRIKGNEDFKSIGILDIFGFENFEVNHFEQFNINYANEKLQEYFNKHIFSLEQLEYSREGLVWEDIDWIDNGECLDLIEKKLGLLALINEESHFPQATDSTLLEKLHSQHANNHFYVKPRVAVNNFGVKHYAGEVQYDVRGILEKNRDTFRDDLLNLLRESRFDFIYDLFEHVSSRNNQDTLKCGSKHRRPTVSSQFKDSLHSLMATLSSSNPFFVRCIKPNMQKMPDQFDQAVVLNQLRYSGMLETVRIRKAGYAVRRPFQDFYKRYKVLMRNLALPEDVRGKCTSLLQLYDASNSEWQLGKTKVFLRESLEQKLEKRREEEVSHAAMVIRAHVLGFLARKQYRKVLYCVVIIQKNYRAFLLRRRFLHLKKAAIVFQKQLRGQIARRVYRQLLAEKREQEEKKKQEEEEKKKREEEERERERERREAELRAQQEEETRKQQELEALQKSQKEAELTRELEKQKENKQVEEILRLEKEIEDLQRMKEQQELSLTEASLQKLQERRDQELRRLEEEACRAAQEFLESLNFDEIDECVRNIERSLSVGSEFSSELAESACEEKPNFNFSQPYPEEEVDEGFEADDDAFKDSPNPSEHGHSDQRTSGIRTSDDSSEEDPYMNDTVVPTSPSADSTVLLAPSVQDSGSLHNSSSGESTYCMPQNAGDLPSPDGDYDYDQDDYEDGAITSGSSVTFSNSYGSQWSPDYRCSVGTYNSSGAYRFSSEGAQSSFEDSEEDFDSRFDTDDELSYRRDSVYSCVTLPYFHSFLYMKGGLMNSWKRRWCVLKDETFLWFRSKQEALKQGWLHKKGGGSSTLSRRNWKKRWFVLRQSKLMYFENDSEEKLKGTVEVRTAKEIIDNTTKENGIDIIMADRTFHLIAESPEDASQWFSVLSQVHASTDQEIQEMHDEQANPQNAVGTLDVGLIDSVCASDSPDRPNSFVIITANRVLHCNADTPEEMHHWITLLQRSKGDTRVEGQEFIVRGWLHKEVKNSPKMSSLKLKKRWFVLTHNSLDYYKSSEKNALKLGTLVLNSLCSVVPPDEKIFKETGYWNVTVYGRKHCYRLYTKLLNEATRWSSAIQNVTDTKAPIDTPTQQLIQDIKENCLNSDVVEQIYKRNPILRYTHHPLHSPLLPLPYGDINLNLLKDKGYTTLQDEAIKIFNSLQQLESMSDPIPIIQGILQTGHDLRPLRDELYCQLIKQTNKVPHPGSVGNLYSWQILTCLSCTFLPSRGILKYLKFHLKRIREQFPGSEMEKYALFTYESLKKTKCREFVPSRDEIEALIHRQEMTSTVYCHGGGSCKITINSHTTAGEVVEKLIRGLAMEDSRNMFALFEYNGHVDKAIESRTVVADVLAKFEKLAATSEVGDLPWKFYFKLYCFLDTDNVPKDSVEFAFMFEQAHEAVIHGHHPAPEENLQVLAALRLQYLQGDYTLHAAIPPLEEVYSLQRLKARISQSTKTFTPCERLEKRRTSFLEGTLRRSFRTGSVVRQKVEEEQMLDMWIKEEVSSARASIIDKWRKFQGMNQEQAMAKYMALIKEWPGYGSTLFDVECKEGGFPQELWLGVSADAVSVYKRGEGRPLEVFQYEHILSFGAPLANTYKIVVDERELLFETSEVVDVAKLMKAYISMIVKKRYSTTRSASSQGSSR
log2 fold change (nilotinib): -0.019
log2 fold change [1]: -0.021
log2 fold change [2]: 0.126
log2 fold change (quisinostat): 0.074
log2 fold change (tipifarnib): -0.063
log2 fold change [4]: -0.051
log2 fold change [6]: -0.161
log2 fold change [7]: 0.401
log2 fold change (vorinostat): -0.038
log2 fold change (silmitasertib): 0
log2 fold change [8]: 0.159

NUDT6 (UniProt P53370)
log2 fold change (dasatinib): -0.013
log2 fold change [3]: 0.032
log2 fold change (quisinostat): 0.021
log2 fold change [4]: -0.03
log2 fold change [6]: -0.058
log2 fold change [7]: 0.128
log2 fold change (vorinostat): 0.038
log2 fold change (silmitasertib): -0.096
log2 fold change [8]: 0.02
log2 fold change (entospletinib): -0.225

NFATC2IP (UniProt Q8NCF5)
Chain of UniProt Q8NCF5 (Q8NCF5 whole entry, looked up): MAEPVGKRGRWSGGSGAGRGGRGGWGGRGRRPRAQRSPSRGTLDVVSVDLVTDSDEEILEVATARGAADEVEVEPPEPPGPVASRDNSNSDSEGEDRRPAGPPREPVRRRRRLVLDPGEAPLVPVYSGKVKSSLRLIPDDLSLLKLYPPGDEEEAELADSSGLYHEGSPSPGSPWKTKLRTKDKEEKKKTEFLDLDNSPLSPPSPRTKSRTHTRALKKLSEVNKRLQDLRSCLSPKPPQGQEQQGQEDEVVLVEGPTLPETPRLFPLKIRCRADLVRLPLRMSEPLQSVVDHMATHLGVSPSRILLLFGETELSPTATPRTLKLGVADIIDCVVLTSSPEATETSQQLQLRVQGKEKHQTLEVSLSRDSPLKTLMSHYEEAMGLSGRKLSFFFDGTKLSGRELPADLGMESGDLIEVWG
log2 fold change (nilotinib): 0.027
log2 fold change [1]: -0.015
log2 fold change (dasatinib): 0.071
log2 fold change [2]: -0.055
log2 fold change [3]: 0.005
log2 fold change (quisinostat): 0.019
log2 fold change (tipifarnib): 0.061
log2 fold change [4]: 0
log2 fold change [5]: -0.015
log2 fold change [6]: 0.03
log2 fold change [7]: 0.041
log2 fold change (vorinostat): -0.069
log2 fold change (silmitasertib): -0.039
log2 fold change [8]: -0.07
log2 fold change (entospletinib): 0.041

NR3C1 isoform 3 (UniProt P04150)
Chain of UniProt P04150 (P04150 whole entry, looked up): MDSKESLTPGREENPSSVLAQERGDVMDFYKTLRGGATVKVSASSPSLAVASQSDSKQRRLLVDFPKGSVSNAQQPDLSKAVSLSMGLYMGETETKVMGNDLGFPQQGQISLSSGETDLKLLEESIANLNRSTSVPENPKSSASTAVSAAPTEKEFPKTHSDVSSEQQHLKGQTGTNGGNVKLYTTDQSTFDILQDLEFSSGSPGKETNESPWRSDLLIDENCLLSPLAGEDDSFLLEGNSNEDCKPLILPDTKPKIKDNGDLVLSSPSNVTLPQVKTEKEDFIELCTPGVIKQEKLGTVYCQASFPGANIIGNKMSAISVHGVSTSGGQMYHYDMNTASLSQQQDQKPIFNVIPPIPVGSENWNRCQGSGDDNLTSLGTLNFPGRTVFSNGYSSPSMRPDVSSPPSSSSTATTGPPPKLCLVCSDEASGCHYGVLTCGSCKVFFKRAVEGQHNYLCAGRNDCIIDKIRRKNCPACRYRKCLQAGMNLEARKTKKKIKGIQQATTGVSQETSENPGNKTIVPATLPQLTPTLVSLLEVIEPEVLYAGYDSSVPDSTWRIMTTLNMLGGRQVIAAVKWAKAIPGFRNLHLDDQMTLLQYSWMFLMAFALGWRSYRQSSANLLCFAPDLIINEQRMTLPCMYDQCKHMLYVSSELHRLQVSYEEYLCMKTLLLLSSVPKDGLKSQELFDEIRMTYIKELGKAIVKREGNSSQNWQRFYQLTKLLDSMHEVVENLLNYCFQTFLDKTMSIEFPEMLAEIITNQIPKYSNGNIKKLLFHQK
log2 fold change (nilotinib): -0.021
log2 fold change [1]: -0.069
log2 fold change (dasatinib): -0.042
log2 fold change [2]: 0.044
log2 fold change [3]: -0.014
log2 fold change (quisinostat): -0.032
log2 fold change (tipifarnib): -0.038
log2 fold change [4]: 0.035
log2 fold change [5]: 0.03
log2 fold change [6]: -0.021
log2 fold change [7]: -0.124
log2 fold change (silmitasertib): 0.05
log2 fold change [8]: 0.046
log2 fold change (entospletinib): -0.064
